Only some compounds are listed: those with a hit (about 12% of all), similar ones and a draw of the others.
JMJD2A Tudor inh: qHTS Assay for Inhibitors of JMJD2A-Tudor Domain; Lysine-specific demethylase 4A (Homo sapiens), O75164; AlphaScreen JMJD2A-Tudor / H3K4me3 peptide binding; Potency, µM (titrated, usually from 114 µM), usual class: inhibitors; 390,000 tested, 4.4% active; AID 504339, 2011; also: nearly all actives have a fitted effect of over 50% in size
Sfp inh: qHTS Assay for Inhibitors of Bacillus subtilis Sfp phosphopantetheinyl transferase (PPTase) | Biochemical Sfp PPTase activity, qHTS | Potency, µM, actives largely listed as inhibitors | 310,000 tested, 3.5% active | AID 1490, 2009;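 also: the enzyme is Sfp with the accession as filed and its product quenches rhodamine fluorescence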
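Step 1, compound plus 15 nM Sfp-PPTase, 15 min, room temperature. Step 2, add rhodamine-CoA (5 uM) and BHQ-2-YbbR (12.5 uM). Step 3, read 525/598 nm fluorescence at 0 and 30 min.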
G9a inh: qHTS Assay for Inhibitors of Histone Lysine Methyltransferase G9a; 350,000 tested, 8.8% active; G9a H3K9 monomethylation, AlphaScreen, 2 h; Potency, µM (doses to about 102 µM), most hits filed as inhibitors; AID 504332, 2011; Histone-lysine N-methyltransferase EHMT2 (Homo sapiens), Q96KQ7; also: nearly all actives have a fitted effect of over 75% in size
Target sequence (Q96KQ7 913-1193 limits assumed): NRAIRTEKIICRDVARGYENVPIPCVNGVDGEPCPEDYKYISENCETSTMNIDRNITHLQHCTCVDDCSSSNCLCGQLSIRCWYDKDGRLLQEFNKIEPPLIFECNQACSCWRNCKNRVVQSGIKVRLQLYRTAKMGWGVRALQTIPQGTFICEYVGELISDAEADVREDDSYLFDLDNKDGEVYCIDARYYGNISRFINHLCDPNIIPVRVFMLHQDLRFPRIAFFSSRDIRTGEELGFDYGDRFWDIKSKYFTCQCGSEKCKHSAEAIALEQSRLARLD
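AlphaScreen detection with an anti-monomethyl H3K9 antibody quantified product after a 2 h room-temperature reaction containing 500 nM biotinylated H3K9 peptide, 20 µM SAM and 20 nM enzyme, which had been preincubated 15 min with compound.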
BAZ2B block: qHTS Assay for Inhibitors of BAZ2B; 360,000 tested, 4.4% active; Bromodomain adjacent to zinc finger domain protein 2B (Homo sapiens), Q9UIF8; Potency, µM (highest dose often 114 µM), usual class: inhibitors; AlphaScreen BAZ2B-H3K14Ac peptide displacement; also: nearly all actives have a fitted effect of over 60% in size
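BAZ2B (50 nM) with biotin-H3(5-23)K14Ac peptide (50 nM) in PBS pH 7.4, 0.01% Tween-20, preformed 30 min, then compound 30 min at room temperature; top concentration 110uM. AlphaScreen streptavidin donor/nickel chelate acceptor beads (10 ug/mL final), 20 min dark, signal read.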
PLK1 PBD block: qHTS for Inhibitors of PLK1-PDB (polo-like kinase 1 - polo-box domain): Primary Screen; Plk1 PBD binding of FITC phosphopeptide, fluorescence polarization; Serine/threonine-protein kinase PLK1 (Homo sapiens), P53350; AID 720504, 2013; 360,000 tested, 2.8% active; Potency, µM, most hits filed as inhibitors; also: series mostly up to about 57 µM; nearly all actives have a fitted effect of over 65% in size
HP1b chromo inh: HTS for Inhibitors of HP1-beta Chromodomain Interactions with Methylated Histone Tails; Chromobox protein homolog 1 (Homo sapiens), P83916; AlphaScreen HP1-beta / biotin-H3K9me3 peptide binding; Potency, µM (highest dose often 114 µM), actives largely listed as inhibitors; 390,000 tested, 0.56% active; AID 540317, 2011; also: nearly all actives have a fitted effect of over 70% in size
Target sequence (P83916 whole entry, looked up): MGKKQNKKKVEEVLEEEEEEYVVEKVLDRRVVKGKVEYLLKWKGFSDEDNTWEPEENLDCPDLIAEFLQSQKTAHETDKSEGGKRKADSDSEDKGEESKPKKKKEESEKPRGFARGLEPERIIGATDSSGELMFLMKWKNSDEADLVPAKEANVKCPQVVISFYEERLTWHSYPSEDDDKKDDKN
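Compound inhibition of the preformed complex between 50 nM HP1-beta and 50 nM biotinylated H3K9me3 peptide was read by AlphaScreen. Buffer was PBS pH 7.4 with 0.01% Tween-20. Incubations ran 30 min at room temperature, with 10 ug/mL donor/acceptor beads.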
Large screens that a line does not name were inactive. Calls follow the shape of the dose curve; as a rule, active = well fitted curve in the direction sought with a large enough effect; inconclusive = small, poorly fitted or top-dose-only effect, or another doubt; inactive = no such curve, though single readings can be large; an effect the other way counts as inactive or inconclusive.

Cc1nn(C(=O)c2cccc([N+](=O)[O-])c2)c(C)c1Cl	G9a inh inconclusive
CCCn1c(CCc2ccccc2)n[nH]c1=S	JMJD2A Tudor inh 4.5µM, G9a inh 40µM
Nc1ccc2nc(SCc3ccccc3F)sc2c1	JMJD2A Tudor inh 25.1µM, G9a inh 22.4µM, BAZ2B block inconclusive, PLK1 PBD block 15µM, HP1b chromo inh inconclusive
CCCC(CNC(C)=O)(C1=CCCCC1)c1ccccc1 (stereo not given)	none (no result: JMJD2A Tudor inh, Sfp inh, G9a inh, BAZ2B block, HP1b chromo inh)
CCOC(=O)[C@H](CCc1ccccc1)N[C@@H](C)C(=O)N1[C@H](C(=O)O)C[C@@H]2CCC[C@@H]21	none (no result: Sfp inh, G9a inh, BAZ2B block)
Cc1ccc(-c2nn3c(C)nnc3s2)cc1NC(=O)c1ccc(-c2ccc(Cl)cc2Cl)o1	JMJD2A Tudor inh 63µM, Sfp inh 13µM, BAZ2B block inconclusive
CCc1nnc(NC(=O)CN2CCOCC2)s1	JMJD2A Tudor inh inconclusive, Sfp inh inconclusive
CSc1ccc(CN2CCSCC2)cc1	JMJD2A Tudor inh 13µM, G9a inh 13µM, BAZ2B block 79µM, HP1b chromo inh inconclusive
CC(C)c1ccc(N(CC(=O)NC2CCCC2)C(=O)CCC(=O)Nc2ccccn2)cc1	JMJD2A Tudor inh 50µM, PLK1 PBD block 24µM
CNc1oc(-c2ccccc2F)nc1S(=O)(=O)c1ccc(C)cc1	none (no result: G9a inh)
CCCN1CCN(CC(=O)Nc2nnc(CC)s2)CC1	JMJD2A Tudor inh 7.1µM (no result: G9a inh)
COc1ccc(CNC(=O)c2cnc3n(c2=O)CCS3)cc1	G9a inh 45µM
CCOC(=O)c1cccc(NC(=O)CC2C(=O)N(c3ccc(Cl)cc3)C(=O)N2C2CCCC2)c1 (stereo not given)	none (no result: Sfp inh, PLK1 PBD block)
COc1ccc2c(c1)-c1c(sn(-c3ccccc3)c1=S)C(C)(C)N2	JMJD2A Tudor inh 40µM, G9a inh 28µM, BAZ2B block 8.9µM, HP1b chromo inh inconclusive
O=C(Oc1c(Cl)cc(Cl)c2cccnc12)c1cccc([N+](=O)[O-])c1	JMJD2A Tudor inh inconclusive, G9a inh inconclusive, BAZ2B block 28µM
CCOC(=O)c1[nH]n(-c2ccc(Cl)cc2)c(=O)c1C	JMJD2A Tudor inh 71µM, G9a inh inconclusive, BAZ2B block inconclusive, HP1b chromo inh inconclusive
O=C(NCCc1ccccc1)c1cnc2n(c1=O)CCS2	none (no result: BAZ2B block)
COc1cc2c(cc1OC)/C(=C/C(=O)c1ccc([N+](=O)[O-])c(C)c1)NCC2	JMJD2A Tudor inh 20µM, PLK1 PBD block 19µM
O=C(NCc1ccc2[nH]c3c(c2c1)CCCC3)N1CCOCC1	G9a inh inconclusive (no result: JMJD2A Tudor inh, PLK1 PBD block, HP1b chromo inh)
O=C(O)CCN1C(=O)/C(=C\c2ccc(-c3nc4ccccc4s3)o2)SC1=S	JMJD2A Tudor inh 4µM, Sfp inh 45µM, G9a inh inconclusive, BAZ2B block inconclusive, PLK1 PBD block 8.4µM, HP1b chromo inh 18µM
CSc1sccc1/C=C(/C#N)C(=O)c1ccco1	G9a inh inconclusive, PLK1 PBD block 0.84µM
COc1cc(OC)c(Nc2ncnc3onc(-c4cccc(Cl)c4)c23)cc1Cl	none (no result: Sfp inh, PLK1 PBD block)
O=C1C2C3C=CC(O3)C2C(=O)N1N=C1CCCCC1 (stereo not given)	none (no result: Sfp inh, G9a inh, BAZ2B block)
CC(=O)Nc1ccc(NS(=O)(=O)c2cccc3nonc23)cc1	none
O=C(C1CCCN(S(=O)(=O)c2cccnc2)C1)N1CCn2c1nc1ccccc12 (stereo not given)	BAZ2B block inconclusive
Nc1nc(N)nc(-c2ccc(Oc3ccccc3)cc2)n1	none
O=C(CC(NCc1cccnc1)C(=O)O)Nc1ccc(F)cc1 (stereo not given)	G9a inh inconclusive (no result: Sfp inh, PLK1 PBD block)
CN1CCN(S(=O)(=O)c2cccc(C(=O)N(C)CC(=O)Nc3ccc(F)c(F)c3F)c2)CC1	G9a inh 1.8µM, BAZ2B block inconclusive (no result: Sfp inh)
COc1ccc(NS(=O)(=O)c2cc(NC(=O)c3ccco3)ccc2N2CCCC2)cc1	G9a inh 39.8µM
CC1CCc2[nH]c3ccc(C(=O)O)cc3c2C1 (stereo not given)	none (no result: G9a inh)
CC1CC(=O)N(c2ccc(N(C)Cc3ccccc3)c([N+](=O)[O-])c2)C1=O (stereo not given)	BAZ2B block 11.2µM
O=C(NC(=S)Nc1ccc(NC(=O)c2ccco2)cc1)c1ccccc1	JMJD2A Tudor inh 35µM, G9a inh inconclusive
CCOC(=O)c1c(NC(=O)C2c3ccccc3Oc3ccccc32)sc(C(=O)N(CC)CC)c1C	Sfp inh inconclusive, PLK1 PBD block inconclusive
Cc1cc[n+](-c2[nH]c(=O)sc2/C=N/N=C(\[O-])c2ccccc2)cc1C	G9a inh 50µM, BAZ2B block inconclusive, PLK1 PBD block 24µM
CCCc1nc2c(s1)CCc1onc(-c3ccc(Cl)cc3)c1-2	none (no result: Sfp inh)
O=C(C1=C(O)C(=O)N(CC2CCCO2)C1c1cccc(O)c1)c1ccco1 (stereo not given)	G9a inh 44.7µM
COc1ccc(CNc2nc3nc(C)c(Cl)c(=O)n3[nH]2)cc1	G9a inh 56µM
NC(=O)C1CCN(C(=O)CCc2nc3sc4c(c3c(=O)[nH]2)CCCC4)CC1	JMJD2A Tudor inh inconclusive, G9a inh 50µM, BAZ2B block 50µM (no result: Sfp inh)
CCOc1ncccc1C(=O)Nc1ccc(C)c(S(=O)(=O)N2CCCCCC2)c1	JMJD2A Tudor inh 20µM (no result: Sfp inh)
Cc1ccc(/C=N/NC(=O)CNC(=O)c2ccc(S(=O)(=O)N3CCCC3)cc2)o1	G9a inh 44.7µM
c1ccc2c(c1)OCC(c1nnc3n1-c1ccccc1SC3)O2 (stereo not given)	none
COc1ccc(C=C2Cc3ccccc3C2=O)cc1	none (no result: JMJD2A Tudor inh, Sfp inh, G9a inh, BAZ2B block, HP1b chromo inh)
O=c1cc(-c2ccccc2)n2c(SCc3ccccc3Cl)nnc2[nH]1	none (no result: Sfp inh, PLK1 PBD block)
COc1ccc(C2NC(Cc3ccccc3)(C(=O)O)C3C(=O)N(c4ccccc4OC)C(=O)C23)cc1 (stereo not given)	G9a inh 50µM
COc1cccc(C(=O)NC2CC3CCCC(C2)N3CC(=O)Nc2ccc(N(C)C)cc2)c1 (stereo not given)	JMJD2A Tudor inh 39.8µM, BAZ2B block 44.7µM, HP1b chromo inh inconclusive
Cc1ccc2c(c1)-c1nc(-c3ccc4c(c3)NC(=O)CO4)cc(-c3ccc(Cl)cc3)c1CO2	none (no result: Sfp inh, PLK1 PBD block)
O=C(O)CN1C(=O)/C(=C\C(Br)=C\c2ccccc2)SC1=S	JMJD2A Tudor inh inconclusive, Sfp inh 56µM, BAZ2B block 45µM, PLK1 PBD block 6µM, HP1b chromo inh inconclusive
COc1ccc(C2CC(=O)N(CC(=O)NCC3CCCO3)c3ccccc3S2)cc1 (stereo not given)	none
COc1ccc(-n2ncc3c(NCc4ccco4)ncnc32)cc1	JMJD2A Tudor inh inconclusive, G9a inh 44.7µM, BAZ2B block inconclusive
Cc1nc2nc(SCC(=O)NCc3ccccc3)nn2c(C)c1Cc1ccccc1Cl	none (no result: Sfp inh, PLK1 PBD block)
CN(CCOCCOc1ccc2ccccc2c1)Cc1ccccc1	none
O=C(CSc1nc2c(sc3ccccc32)c(=O)n1CCCN1CCCC1)NCC1CCCO1 (stereo not given)	G9a inh 56.2µM
